# Laboratory results: article PMC7862700, “An all-to-all approach to the identification of sequence-specific readers for epigenetic DNA modifications on cytosine”
# Tests used:
# Assay in all cases: DAPPL (digital affinity profiling via proximity ligation, sequencing); 10 mM Tris-HCl pH 7.5, 50 mM NaCl, 1 mM DTT, 4% glycerol, room temperature, 30 min; GST-TFs on glutathione beads, 16-mer random dsDNA library, 0.1% formaldehyde crosslink after washing; high values mean tight binding
# FLI1 = biological target: T1, FLI1 (Homo sapiens, UniProt Q01543 1-452); details: protein: recombinant; tags: N-terminal GST; dsDNA, one strand shown
# T1 sequence: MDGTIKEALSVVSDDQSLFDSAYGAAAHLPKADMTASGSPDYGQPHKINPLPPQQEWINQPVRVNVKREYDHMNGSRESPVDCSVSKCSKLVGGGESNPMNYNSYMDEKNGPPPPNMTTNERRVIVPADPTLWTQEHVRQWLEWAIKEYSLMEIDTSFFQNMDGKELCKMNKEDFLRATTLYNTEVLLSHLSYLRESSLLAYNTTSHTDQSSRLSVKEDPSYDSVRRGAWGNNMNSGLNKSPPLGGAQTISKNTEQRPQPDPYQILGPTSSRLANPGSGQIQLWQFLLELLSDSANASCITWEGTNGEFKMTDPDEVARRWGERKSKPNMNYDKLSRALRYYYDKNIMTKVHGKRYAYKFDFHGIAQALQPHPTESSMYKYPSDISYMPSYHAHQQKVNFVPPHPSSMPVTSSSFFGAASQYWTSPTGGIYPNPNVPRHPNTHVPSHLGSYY
# In short: (§1)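 After expression in yeast as GST fusions, human transcription factors were bound to glutathione beads, DNA-barcoded and mixed with a tag-only sample. The pools were incubated with 200 nmole of a 16-mer random double-stranded DNA library in Tris/NaCl/DTT/glycerol buffer (30 min, room temperature), washed and crosslinked with 0.1% formaldehyde. Proximity ligation with BsaI/T4 ligase ran for 1 h at 37 °C, before PCR amplification and sequencing on an Illumina NextSeq500. Binding signal is a hexamer's read frequency for a factor divided by its frequency for the tag-only sample.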
# ELK1 = biological target: T2, ELK1 (Homo sapiens, UniProt P19419 1-428); details: protein: recombinant; tags: N-terminal GST; dsDNA, one strand shown
# T2 sequence: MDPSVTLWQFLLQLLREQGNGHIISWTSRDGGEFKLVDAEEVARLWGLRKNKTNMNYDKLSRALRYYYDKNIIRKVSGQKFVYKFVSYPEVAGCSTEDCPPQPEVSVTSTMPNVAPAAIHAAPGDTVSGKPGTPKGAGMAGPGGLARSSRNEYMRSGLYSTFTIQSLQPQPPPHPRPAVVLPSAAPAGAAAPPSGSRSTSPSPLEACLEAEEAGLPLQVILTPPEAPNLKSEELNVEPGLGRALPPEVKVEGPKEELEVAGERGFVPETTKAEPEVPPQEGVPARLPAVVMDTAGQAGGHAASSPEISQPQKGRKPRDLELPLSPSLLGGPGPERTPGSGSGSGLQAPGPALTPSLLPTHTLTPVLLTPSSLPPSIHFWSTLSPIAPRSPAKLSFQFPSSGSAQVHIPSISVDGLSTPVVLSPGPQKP
# In short: as §1
# GABPA = biological target: T3, GABPA (Homo sapiens, UniProt Q06546 1-454); details: protein: recombinant; tags: N-terminal GST; dsDNA, one strand shown
# T3 sequence: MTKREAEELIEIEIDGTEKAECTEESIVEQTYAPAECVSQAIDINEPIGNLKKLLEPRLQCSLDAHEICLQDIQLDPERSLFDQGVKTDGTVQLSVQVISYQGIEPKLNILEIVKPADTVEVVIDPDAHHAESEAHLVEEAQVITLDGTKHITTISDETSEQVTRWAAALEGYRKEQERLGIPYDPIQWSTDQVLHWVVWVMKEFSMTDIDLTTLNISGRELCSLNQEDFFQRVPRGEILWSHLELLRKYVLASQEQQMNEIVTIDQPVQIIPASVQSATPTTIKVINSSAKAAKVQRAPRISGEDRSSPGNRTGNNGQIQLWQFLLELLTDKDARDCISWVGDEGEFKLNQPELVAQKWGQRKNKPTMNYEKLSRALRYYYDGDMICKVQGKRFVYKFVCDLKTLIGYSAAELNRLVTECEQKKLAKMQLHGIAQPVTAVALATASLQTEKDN
# In short: as §1
# ELF1 = ELF1 (Homo sapiens, UniProt P32519 1-619); details: protein: recombinant; tags: N-terminal GST; dsDNA, one strand shown
# Sequence of ELF1 (P32519 whole entry): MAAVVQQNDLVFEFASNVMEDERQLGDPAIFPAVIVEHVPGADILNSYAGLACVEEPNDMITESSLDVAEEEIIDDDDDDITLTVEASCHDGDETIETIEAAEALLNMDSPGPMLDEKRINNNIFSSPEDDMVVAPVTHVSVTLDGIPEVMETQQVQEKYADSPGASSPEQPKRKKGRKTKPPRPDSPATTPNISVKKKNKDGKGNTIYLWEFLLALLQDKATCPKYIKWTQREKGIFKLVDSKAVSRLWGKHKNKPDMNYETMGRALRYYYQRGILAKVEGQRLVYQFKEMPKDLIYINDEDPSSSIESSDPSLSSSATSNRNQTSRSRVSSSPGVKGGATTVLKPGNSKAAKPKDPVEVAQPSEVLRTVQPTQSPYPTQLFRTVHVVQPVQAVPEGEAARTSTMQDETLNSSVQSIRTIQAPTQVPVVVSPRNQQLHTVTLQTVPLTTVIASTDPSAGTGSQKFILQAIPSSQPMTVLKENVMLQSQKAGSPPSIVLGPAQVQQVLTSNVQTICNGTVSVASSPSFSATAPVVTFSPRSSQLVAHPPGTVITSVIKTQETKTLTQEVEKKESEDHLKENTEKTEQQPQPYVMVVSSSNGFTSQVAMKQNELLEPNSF
# In short: as §1
# EHF = biological target: T4, EHF (Homo sapiens, UniProt Q9NZC4 1-300); details: protein: recombinant; tags: N-terminal GST; dsDNA, one strand shown
# T4 sequence: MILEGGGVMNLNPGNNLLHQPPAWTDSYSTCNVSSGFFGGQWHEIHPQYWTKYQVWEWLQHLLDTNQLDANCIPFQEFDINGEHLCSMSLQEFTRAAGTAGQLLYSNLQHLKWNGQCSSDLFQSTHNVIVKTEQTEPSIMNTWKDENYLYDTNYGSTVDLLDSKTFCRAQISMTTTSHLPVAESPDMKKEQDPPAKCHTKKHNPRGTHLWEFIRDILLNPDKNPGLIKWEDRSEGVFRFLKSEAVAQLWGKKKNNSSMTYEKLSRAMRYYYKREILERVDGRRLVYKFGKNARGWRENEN
# In short: as §1
# SPI1 = SPI1 (Homo sapiens, UniProt P17947 1-270); details: protein: recombinant; tags: N-terminal GST; dsDNA, one strand shown
# In short: as §1
# SPIB = SPIB (Homo sapiens, UniProt Q01892 1-262); details: protein: recombinant; tags: N-terminal GST; dsDNA, one strand shown
# Sequence of SPIB (Q01892 whole entry): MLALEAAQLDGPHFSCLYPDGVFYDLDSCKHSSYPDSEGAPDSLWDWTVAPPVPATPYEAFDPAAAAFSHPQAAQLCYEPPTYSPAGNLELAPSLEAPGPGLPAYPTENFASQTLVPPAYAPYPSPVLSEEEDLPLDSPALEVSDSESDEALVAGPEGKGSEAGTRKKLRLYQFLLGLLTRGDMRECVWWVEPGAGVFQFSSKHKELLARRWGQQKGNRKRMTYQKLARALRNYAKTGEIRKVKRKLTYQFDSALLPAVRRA
# In short: as §1
# ELK3 = biological target: T5, ELK3 (Homo sapiens, UniProt P41970 1-407); details: protein: recombinant; tags: N-terminal GST; dsDNA, one strand shown
# T5 sequence: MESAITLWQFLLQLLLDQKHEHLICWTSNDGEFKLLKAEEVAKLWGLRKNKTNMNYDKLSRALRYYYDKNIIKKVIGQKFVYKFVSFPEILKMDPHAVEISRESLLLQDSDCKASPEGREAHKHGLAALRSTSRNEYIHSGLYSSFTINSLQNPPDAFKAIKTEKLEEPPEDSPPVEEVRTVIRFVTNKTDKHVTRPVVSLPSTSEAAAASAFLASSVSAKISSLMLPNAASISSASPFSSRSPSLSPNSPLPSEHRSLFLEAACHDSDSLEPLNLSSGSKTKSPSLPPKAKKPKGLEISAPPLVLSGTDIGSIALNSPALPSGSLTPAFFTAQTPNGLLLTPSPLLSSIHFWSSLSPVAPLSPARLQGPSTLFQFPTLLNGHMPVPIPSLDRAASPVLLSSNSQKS
# In short: as §1
# FEV = biological target: T6, FEV (Homo sapiens, UniProt Q99581 1-238); details: protein: recombinant; tags: N-terminal GST; dsDNA, one strand shown
# T6 sequence: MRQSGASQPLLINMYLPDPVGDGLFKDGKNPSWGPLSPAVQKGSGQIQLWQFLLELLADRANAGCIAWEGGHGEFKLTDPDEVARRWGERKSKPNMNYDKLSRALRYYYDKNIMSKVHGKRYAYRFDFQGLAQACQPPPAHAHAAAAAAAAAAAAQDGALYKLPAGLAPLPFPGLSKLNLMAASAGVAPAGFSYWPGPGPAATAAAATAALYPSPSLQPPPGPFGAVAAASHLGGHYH
# In short: as §1
# ETV5 = ETV5 (Homo sapiens, UniProt P41161 1-510); details: protein: recombinant; tags: N-terminal GST; dsDNA, one strand shown
# Sequence of ETV5 (P41161 whole entry): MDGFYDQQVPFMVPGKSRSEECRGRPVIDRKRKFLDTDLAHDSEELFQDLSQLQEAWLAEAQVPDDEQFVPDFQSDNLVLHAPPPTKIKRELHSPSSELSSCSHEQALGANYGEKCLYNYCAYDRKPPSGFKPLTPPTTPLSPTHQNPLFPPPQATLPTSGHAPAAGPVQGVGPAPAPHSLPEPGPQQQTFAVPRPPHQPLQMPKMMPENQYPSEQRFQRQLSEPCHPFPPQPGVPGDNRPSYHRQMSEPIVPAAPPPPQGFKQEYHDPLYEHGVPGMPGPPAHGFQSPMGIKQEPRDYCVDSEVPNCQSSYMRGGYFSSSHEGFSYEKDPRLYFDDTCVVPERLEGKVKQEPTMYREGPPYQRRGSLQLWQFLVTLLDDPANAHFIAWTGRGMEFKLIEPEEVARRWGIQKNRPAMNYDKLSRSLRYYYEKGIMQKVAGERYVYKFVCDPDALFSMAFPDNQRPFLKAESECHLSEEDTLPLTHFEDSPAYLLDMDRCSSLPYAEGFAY
# In short: as §1
# HSF1 = HSF1 (Homo sapiens, UniProt Q00613 1-529); details: protein: recombinant; tags: N-terminal GST; chain copies: 3; dsDNA, one strand shown
# Sequence of HSF1 (Q00613 whole entry): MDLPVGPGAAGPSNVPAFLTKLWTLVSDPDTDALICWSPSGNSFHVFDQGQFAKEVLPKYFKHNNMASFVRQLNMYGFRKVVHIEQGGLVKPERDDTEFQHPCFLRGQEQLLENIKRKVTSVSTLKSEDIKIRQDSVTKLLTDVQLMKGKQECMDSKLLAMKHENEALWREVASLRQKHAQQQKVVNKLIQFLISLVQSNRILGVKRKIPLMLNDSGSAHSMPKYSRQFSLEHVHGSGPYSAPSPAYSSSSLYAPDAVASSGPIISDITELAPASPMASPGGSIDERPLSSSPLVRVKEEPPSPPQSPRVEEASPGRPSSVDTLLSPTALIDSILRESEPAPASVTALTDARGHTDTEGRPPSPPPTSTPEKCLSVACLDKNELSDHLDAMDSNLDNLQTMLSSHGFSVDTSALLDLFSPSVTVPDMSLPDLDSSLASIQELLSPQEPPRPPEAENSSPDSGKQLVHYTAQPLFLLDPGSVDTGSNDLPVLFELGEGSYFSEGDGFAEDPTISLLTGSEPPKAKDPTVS
# In short: as §1
# SPIC = biological target: T7, SPIC (Homo sapiens, UniProt Q8N5J4 1-248); details: protein: recombinant; tags: N-terminal GST; dsDNA, one strand shown
# T7 sequence: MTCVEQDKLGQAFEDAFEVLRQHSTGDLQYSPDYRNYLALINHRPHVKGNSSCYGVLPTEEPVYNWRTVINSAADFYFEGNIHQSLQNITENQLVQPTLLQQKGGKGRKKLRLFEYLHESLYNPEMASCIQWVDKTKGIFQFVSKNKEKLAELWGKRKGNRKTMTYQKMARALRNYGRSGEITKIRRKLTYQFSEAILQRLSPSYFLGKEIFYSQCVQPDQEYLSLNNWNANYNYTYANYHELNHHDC
# In short: as §1
# ELF4 = ELF4 (Homo sapiens, UniProt Q99607 1-663); details: protein: recombinant; tags: N-terminal GST; dsDNA, one strand shown
# Sequence of ELF4 (Q99607 whole entry): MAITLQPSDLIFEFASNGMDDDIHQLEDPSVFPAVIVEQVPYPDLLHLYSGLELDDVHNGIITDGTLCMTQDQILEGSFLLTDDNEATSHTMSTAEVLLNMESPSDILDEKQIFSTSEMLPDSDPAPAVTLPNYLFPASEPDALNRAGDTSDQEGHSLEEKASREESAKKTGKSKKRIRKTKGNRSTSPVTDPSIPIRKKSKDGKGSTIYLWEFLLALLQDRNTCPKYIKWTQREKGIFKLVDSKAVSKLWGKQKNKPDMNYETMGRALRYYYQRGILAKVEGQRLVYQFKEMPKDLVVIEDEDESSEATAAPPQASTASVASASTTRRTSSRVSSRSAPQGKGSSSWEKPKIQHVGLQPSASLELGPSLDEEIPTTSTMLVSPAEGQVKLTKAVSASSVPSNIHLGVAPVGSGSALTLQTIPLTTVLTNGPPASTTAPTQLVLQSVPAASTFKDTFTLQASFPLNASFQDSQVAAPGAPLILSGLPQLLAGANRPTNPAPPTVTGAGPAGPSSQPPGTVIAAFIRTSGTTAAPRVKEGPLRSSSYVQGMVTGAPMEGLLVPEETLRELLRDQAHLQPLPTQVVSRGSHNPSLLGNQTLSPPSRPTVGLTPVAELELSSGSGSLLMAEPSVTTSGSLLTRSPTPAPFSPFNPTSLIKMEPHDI
# In short: as §1
# ELK4 = biological target: T8, ELK4 (Homo sapiens, UniProt P28324-2 1-405); details: protein: recombinant; tags: N-terminal GST; dsDNA, one strand shown
# T8 sequence: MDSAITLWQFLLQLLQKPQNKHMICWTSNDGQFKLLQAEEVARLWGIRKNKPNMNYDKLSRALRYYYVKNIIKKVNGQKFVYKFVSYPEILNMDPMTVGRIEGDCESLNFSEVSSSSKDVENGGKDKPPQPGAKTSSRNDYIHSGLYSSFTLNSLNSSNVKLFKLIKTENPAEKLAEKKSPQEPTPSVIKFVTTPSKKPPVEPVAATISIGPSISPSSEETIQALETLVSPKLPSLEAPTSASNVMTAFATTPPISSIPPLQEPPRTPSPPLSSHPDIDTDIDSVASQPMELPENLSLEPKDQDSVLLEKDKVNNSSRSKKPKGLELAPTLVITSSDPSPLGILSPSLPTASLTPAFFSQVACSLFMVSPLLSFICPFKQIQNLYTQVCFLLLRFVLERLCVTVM
# In short: as §1
# ELF3 = biological target: T9, ELF3 (Homo sapiens, UniProt P78545 1-371); details: protein: recombinant; tags: N-terminal GST; dsDNA, one strand shown
# T9 sequence: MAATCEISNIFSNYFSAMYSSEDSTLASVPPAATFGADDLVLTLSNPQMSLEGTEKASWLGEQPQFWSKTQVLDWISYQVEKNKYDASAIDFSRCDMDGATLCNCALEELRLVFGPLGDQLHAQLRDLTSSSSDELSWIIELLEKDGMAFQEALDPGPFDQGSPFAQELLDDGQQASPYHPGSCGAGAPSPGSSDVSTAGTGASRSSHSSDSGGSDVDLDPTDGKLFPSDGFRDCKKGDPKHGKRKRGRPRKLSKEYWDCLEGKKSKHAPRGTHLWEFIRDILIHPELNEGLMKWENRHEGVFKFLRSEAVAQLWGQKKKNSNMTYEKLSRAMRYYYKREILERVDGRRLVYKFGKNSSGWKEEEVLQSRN
# In short: as §1
# CRX = CRX (Homo sapiens, UniProt O43186 1-299); details: protein: recombinant; tags: N-terminal GST; dsDNA, one strand shown
# Sequence of CRX (O43186 whole entry): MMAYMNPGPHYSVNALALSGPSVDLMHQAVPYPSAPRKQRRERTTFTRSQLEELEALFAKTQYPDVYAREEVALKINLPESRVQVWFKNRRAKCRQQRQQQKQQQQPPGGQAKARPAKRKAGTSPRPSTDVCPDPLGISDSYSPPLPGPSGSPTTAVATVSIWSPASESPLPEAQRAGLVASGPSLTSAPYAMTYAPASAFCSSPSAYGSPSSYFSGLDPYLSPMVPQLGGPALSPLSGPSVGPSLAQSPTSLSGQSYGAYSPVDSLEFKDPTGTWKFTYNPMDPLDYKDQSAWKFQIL
# In short: as §1
# ETV1 = ETV1 (Homo sapiens, UniProt P50549 1-477); details: protein: recombinant; tags: N-terminal GST; dsDNA, one strand shown
# Sequence of ETV1 (P50549 whole entry): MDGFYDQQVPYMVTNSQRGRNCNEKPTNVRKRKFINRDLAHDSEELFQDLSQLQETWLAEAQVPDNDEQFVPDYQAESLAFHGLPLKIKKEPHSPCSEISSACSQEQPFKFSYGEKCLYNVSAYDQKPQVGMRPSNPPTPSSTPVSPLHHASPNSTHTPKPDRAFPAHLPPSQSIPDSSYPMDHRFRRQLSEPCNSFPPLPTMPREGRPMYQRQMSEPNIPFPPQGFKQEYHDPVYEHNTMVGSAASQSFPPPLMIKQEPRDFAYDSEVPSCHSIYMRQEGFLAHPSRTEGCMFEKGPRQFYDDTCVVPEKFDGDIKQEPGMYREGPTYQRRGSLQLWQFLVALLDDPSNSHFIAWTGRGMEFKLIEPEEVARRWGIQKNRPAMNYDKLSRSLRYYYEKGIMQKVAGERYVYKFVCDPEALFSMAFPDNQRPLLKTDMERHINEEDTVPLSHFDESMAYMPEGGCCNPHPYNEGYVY
# In short: as §1
sequence,measurement,setting,value
TAAAGC,binding signal,FLI1,"1.03 fold enrichment (6-mer frequency, TF over GST control)"
same,binding signal,ELK1,"1.12 fold enrichment (6-mer frequency, TF over GST control)"
same,binding signal,GABPA,"1.11 fold enrichment (6-mer frequency, TF over GST control)"
same,binding signal,ELF1,"1.05 fold enrichment (6-mer frequency, TF over GST control)"
same,binding signal,EHF,"1.02 fold enrichment (6-mer frequency, TF over GST control)"
same,binding signal,SPI1,"1.05 fold enrichment (6-mer frequency, TF over GST control)"
same,binding signal,SPIB,"1.06 fold enrichment (6-mer frequency, TF over GST control)"
same,binding signal,ELK3,"1.09 fold enrichment (6-mer frequency, TF over GST control)"
same,binding signal,FEV,"1.04 fold enrichment (6-mer frequency, TF over GST control)"
same,binding signal,ETV5,"1.09 fold enrichment (6-mer frequency, TF over GST control)"
same,binding signal,HSF1,"1.33 fold enrichment (6-mer frequency, TF over GST control)"
same,binding signal,SPIC,"1.1 fold enrichment (6-mer frequency, TF over GST control)"
same,binding signal,ELF4,"1.05 fold enrichment (6-mer frequency, TF over GST control)"
same,binding signal,ELK4,"1.1 fold enrichment (6-mer frequency, TF over GST control)"
same,binding signal,ELF3,"1.06 fold enrichment (6-mer frequency, TF over GST control)"
same,binding signal,CRX,"1.87 fold enrichment (6-mer frequency, TF over GST control)"
same,binding signal,ETV1,"1.08 fold enrichment (6-mer frequency, TF over GST control)"
